This is part of a sample that, as a whole, favours compounds with a hit. Of some 79,000 tested, about 15% had one in any assay. A number with no mark means an inactive call. Activity calls are given as the source filed them. Cut-off read from the data, not from the text of the source: active = growth inhibition above about 70%; inactive = the rest.

The experiment is described as follows: NCI Yeast Anticancer Drug Screen. Data for the sgs1 mgt1 strain (AID 161).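 Note: 0% = growth of cultures given vehicle only.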 The note with it: S. cerevisiae sgs1 mgt1 strain, at 50.0 µM, hits give high values. The procedure:
Growth inhibition of yeast strains with defined genetic alterations is measured as a screen for potential anti-cancer activity. Selected strains with alterations in DNA damage repair or cell cycle control were exposed to compounds and growth inhibition was measured relative to vehicle treated controls. The strain used in this assay is sgs1 mgt1
As for `CSc1ncnc2[nH]ncc12`, the growth inhibition was -30.5%.

`Cc1ccc(S(=O)(=O)NC2C(=O)c3ccccc3C(=O)C2n2cnc3ccccc32)cc1` (stereo not given): the growth inhibition is -10.9%.

Turning to `CC(=O)Nc1ccc(C2SCc3nc4ccccc4n32)cc1` (stereo not given), the growth inhibition is -32.5%.

Turning to `CCOC(=O)C1CC(=O)C2/C(=C(\O)c3ccccc3)C=C([N+](=O)[O-])C1C2[N+](=O)[O-]` (stereo not given), the growth inhibition is -13.6%.

As for `O=C(NC(Cc1cccnc1)C(=O)O)c1ccccc1` (stereo not given), the growth inhibition is 8.55%.

As for `OC(CCCCCCCCC(O)CN1CCCCC1)CN1CCCCC1` (stereo not given), the growth inhibition is 5.45%.

As for `Cc1[nH]c(N)nc(=S)c1CCC(C)C`, the growth inhibition is -1.05%.

Consider `Cc1cn(C2OC(CO)C(O)C(O)C2O)c(=O)[nH]c1=O` (stereo not given), for which the growth inhibition is -5.45%.

With `CC1NC(=O)OC1C(C)(C)C` (stereo not given), the growth inhibition was -0.75%.

Regarding `BrC1c2ccccc2-c2nc3ccccc3nc21` (stereo not given), the growth inhibition is 1.6%.

For `CC(=O)OC1COC(n2cnc3c(N)ncnc32)C(OC(C)=O)C1OC(C)=O` (stereo not given), the growth inhibition was 2.3%.

Consider `CC(C)=NOC(=O)Nc1cccc2c1OCO2`, for which the growth inhibition is -12%.

In the case of `CC(=O)N(C(=O)CC(=O)NN)c1ccc(Cl)cc1`, the growth inhibition is 3.65%.

With `COc1cc(OC)cc(C(NC(C)=O)NC(C)=O)c1`, the growth inhibition is 7.7%.

Take `Cc1ccc(NC(=O)OCCN(C)C)cc1Cl`: the growth inhibition is 16.4%.

As for `CCOC(=O)/C=C(\N=P(c1ccccc1)(c1ccccc1)c1ccccc1)C(F)(F)C(F)(F)C(F)(F)C(F)(F)C(F)(F)F`, the growth inhibition is 32.4%.

For the compound `CCC(CC(N)=O)C(C#N)(C#N)C(N)=O` (stereo not given), the growth inhibition was -4.05%.

On to `CCNC(=O)C(C(=O)OC)c1ccccc1` (stereo not given), for which the growth inhibition was 5.3%.

Regarding `COC1=C(C#N)C(c2ccccc2)CC(N)=N1` (stereo not given), the growth inhibition was -10.1%.

Consider `CCOC(=O)CC(C)C1(C=O)CCCCC1=O` (stereo not given), for which the growth inhibition was -11.7%.

Turning to `O=C(c1ccccc1)c1nc2ccc(Cl)cc2cc1C(Br)Br`, the growth inhibition is 25.1%.

Regarding `Cn1cc(C2NC(=O)c3ccccc3N2)c2ccccc21` (stereo not given), the growth inhibition is -7.1%.

Turning to `N#C/C(=C\c1cccc(Br)c1)c1nc2ccccc2c(=O)[nH]1`, the growth inhibition was 0.2%.

Take `COc1cccc(C2c3cc4c(cc3OC(N3CCCC3)C2C)OCO4)c1O` (stereo not given): the growth inhibition is 3.3%.

As for `O=C(O)c1cc(-c2ccccc2)nc2c(Cl)cc(Cl)cc12`, the growth inhibition was -1.85%.

As for `N#CC(N)c1ccc(OCCCCCCCCCCOc2ccc(C(N)C#N)cc2)cc1` (stereo not given), the growth inhibition was -27.2%.

As for `Cc1ccccc1C1OC(=O)c2ccc3ccccc3c21` (stereo not given), the growth inhibition was 14.4%.

For `CC1C(=O)C(c2ccccc2)(c2ccccc2)CC[N+]1(C)C` (stereo not given), the growth inhibition is 2.8%.

`O=C1CCCC2=C(N1)C(=O)C=CC2=O`: the growth inhibition was 17.1%.

As to `O=C1Nc2cc([N+](=O)[O-])c(Br)cc2C1=O`, the growth inhibition was 0.7%.

In the case of `O=[N+]([O-])c1ccc(Nc2ccccc2)c2nonc12`, the growth inhibition is -0.1%.

In the case of `COc1cccc(NC(=S)NNC(=S)NNc2ccccc2)c1`, the growth inhibition is 70.3% (active).

As to `C[CH2][Sn]([CH2]C)([O]C(=O)c1cccc(F)c1)[O][Sn]([CH2]C)([CH2]C)[O]C(=O)c1cccc(F)c1`, the growth inhibition was 5.85%.

With `CO[C@@H]1[C@@H](O)c2ccccc2N1C(C)=O`, the growth inhibition was -4%.

`Nc1nc(NC(=O)C2=NS(=O)(=O)c3cc(S(N)(=O)=O)c(Cl)cc3N2)n[nH]1`: the growth inhibition is -3.85%.

`N[C@H](C(=O)O)[C@H]1ON=C(Cl)[C@@H]1O`: the growth inhibition is 7.25%.

As to `CCCCCCCC(=O)NCCCC(C)Nc1cc(OC)cc2cccnc12` (stereo not given), the growth inhibition is 19.4%.

Consider `C/C(=N\N=C(N)N)C(CN(CC(C)C)CC(C)C)C(=O)Nc1ccc(C)cc1C` (stereo not given), for which the growth inhibition is 10.3%.

In the case of `Cc1ccc(NC(=O)C(=O)CC(=O)c2c(C)n([O-])c3ccccc3[n+]2=O)cc1C`, the growth inhibition was 1.25%.

Turning to `CC1C=CC(C)c2c(-c3ccccc3)oc(-c3ccccc3)c21` (stereo not given), the growth inhibition is -1.5%.

Source of the values: PubChem BioAssay (NCI).
